Bioassay records deposited in PubChem by National Center for Advancing Translational Sciences (NCATS).
HT1080 IDH1KD tx: kills HT-1080 cells with IDH1 knockdown | Potency, µM (highest dose often 46.1 µM), for the others: at the highest dose activity, negative = toxicity, most hits filed as cytotoxic | AID 686971 | HT-1080 IDH1 knockdown viability, ATP luminescence, 48 h | actives 2% (n = 360,000);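 further: 0% = DMSO wells and -100% = cell-free medium wells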
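Luminescent ATP read-out (CellTiter-Glo, 10 min at room temperature) after 48 h compound exposure at 37 °C gave viability of IDH1-knockdown HT-1080 cells. Activity was normalised to DMSO and cell-free wells, then fitted as concentration-response curves.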
TDP1 cell noCPT: qHTS for Inhibitors of human tyrosyl-DNA phosphodiesterase 1 (TDP1): qHTS in cells in absence of CPT. DT40 Tdp1-/- hTDP1 cells, no CPT, ATP luminescence, 48 h. Potency, µM (top dose mostly 46.2 µM), without a hit: at the top dose activity change, negative = growth inhibition, most hits filed as inhibitors. AID 686978, 2013. actives 15% (n = 420,000); further: nearly all actives have a fitted effect of over 55% in size
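Chicken DT40 Tdp1-/- cells complemented with human TDP1, screened without camptothecin (DMSO vehicle only), 400 cells/well. Compounds pin-transferred, cells incubated at 37 °C for at least 48 hr. Growth read as ATP-dependent luminescence (CellTiter-Glo, 30 min at RT).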
KB-3-1 tox: KB-3-1 parental cell cytotoxicity | KB-3-1 viability, CellTiter-Glo ATP luminescence, 72 h | Potency, µM (series often up to 46.1 µM), actives largely listed as cytotoxic | actives 1.4% (n = 400,000); further: nearly all actives have a fitted effect of over 60% in size
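Cytotoxicity in the drug-sensitive parental line KB-3-1 was scored as loss of CellTiter-Glo luminescence following 72 h incubation with compound. Values come from curve fitting of normalized concentration-response data.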
KB-V1 MDR tox: kills drug-selected multidrug resistant KB-V1 cells. KB-V1 MDR cells viability, CellTiter-Glo, 72 h. Potency, µM (top dose mostly 46.1 µM), hits mostly cytotoxic. actives 3.4% (n = 400,000); further: nearly all actives have a fitted effect of over 60% in size
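Following 72 h at 37 degrees C with compound, KB-V1 cell viability was read by CellTiter-Glo luminescence, medium being phenol-red-free DMEM plus 10% FBS; concentration-response parameters came from normalized, curve-fitted qHTS data.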
TDP1 cell CPT: growth inhibition of DT40 Tdp1-/-;hTDP1 cells with camptothecin (screen for TDP1 inhibitors). chicken DT40 Tdp1-/-;hTDP1 cells + 20 nM CPT, ATP luminescence, 48 h. Potency, µM (doses to about 46.2 µM), inactives show at the top dose activity change, negative = growth inhibition, usual class: inhibitors. actives 12% (n = 420,000); further: nearly all actives have a fitted effect of over 55% in size
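Cell growth measured by CellTiter-Glo luminescence after a minimum 48 h, 37 C compound exposure with 20 nM CPT in Tdp1-knockout DT40 cells stably expressing hTDP1, seeded 400/well; qHTS titration format.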
HT1080-NT tox: kills 2HG-producing HT-1080-NT fibrosarcoma cells. HT-1080-NT fibrosarcoma viability, CellTiter-Glo ATP luminescence, 48 h. actives 1.6% (n = 360,000). Potency, µM (highest dose often 46.1 µM), without a hit: at the top dose activity, negative = less viability, actives largely listed as cytotoxic. AID 686970;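 further: NT is the 2HG producing partner of a matched IDH1 knockdown line; 0% = DMSO-treated cells and -100% = media-only wells without cells; nearly all actives have a fitted effect of over 55% in size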
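Luminescent CellTiter-Glo readout after 48 hours of compound exposure at 37 degrees C defined viability of HT-1080-NT cells. Activity was normalized to DMSO wells and cell-free media wells; concentration-response curves were fitted and assigned curve classes.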
The depositor's hits bear a star. Shown are actives, neighbours in structure and some others; about 19% of the full set was active somewhere. The call rests on the fitted dose curve; in most records, active means well fitted curve in the direction sought with a large enough effect; inconclusive means small, poorly fitted or top-dose-only effect, or another doubt; inactive means no such curve, though single readings can be large; an effect the other way counts as inactive or inconclusive. Unless noted, on the % scale 0 is the no-effect control and ±100 the full control effect; potency means the concentration at half of the fitted maximal effect.

`CC1CCC2(C1)N=C(Nc1nc3ccccc3o1)NC1=C2C(=O)CCC1` (stereo not given) gave KB-3-1 tox inactive and KB-V1 MDR tox inactive.
O=C(CNc1n[nH]c(=O)[nH]c1=O)N/N=C/C1CC=CCC1 (stereo not given) was read as HT1080 IDH1KD tx 0%, TDP1 cell noCPT inconclusive, KB-3-1 tox inactive, KB-V1 MDR tox inactive, TDP1 cell CPT -3% and HT1080-NT tox 0%.
Screening CCOc1ccc(-c2c(C(=O)N/N=C/c3ccc(C)cc3)nnn2-c2nonc2N)cc1 returned HT1080 IDH1KD tx -1%, TDP1 cell noCPT inconclusive, KB-3-1 tox inactive, KB-V1 MDR tox inactive, TDP1 cell CPT 1.6µM* and HT1080-NT tox -1%.
CCCCN(C=O)c1c(CC)nc2ccc(C(=O)NCCc3c[nH]c4ccccc34)cn12 was read as HT1080 IDH1KD tx -21%, TDP1 cell noCPT inconclusive, KB-3-1 tox inactive, KB-V1 MDR tox inactive, TDP1 cell CPT inconclusive and HT1080-NT tox -14%.
For O=C(CSc1ncccn1)NC(=O)Cc1ccccc1 the results were HT1080 IDH1KD tx 15%, TDP1 cell noCPT 0%, KB-3-1 tox inactive, KB-V1 MDR tox inactive, TDP1 cell CPT 0% and HT1080-NT tox 10%.
Screening Cc1ccccc1NC(=O)Cn1cc(S(=O)(=O)c2ccccc2)c(=O)c2ccccc21 returned TDP1 cell noCPT -2%, KB-3-1 tox inactive, KB-V1 MDR tox inactive and TDP1 cell CPT 8%.
N#Cc1c(NC(=O)CSc2nc(N)cc(=O)[nH]2)sc2c1CCCCCC2 was read as HT1080 IDH1KD tx -5%, TDP1 cell noCPT inconclusive, KB-3-1 tox inconclusive, KB-V1 MDR tox inconclusive, TDP1 cell CPT inconclusive and HT1080-NT tox -8%.
Screening COc1ccc(-c2nc(CS(=O)CC(=O)NCCN3CCCCC3C)c(C)o2)cc1OC (stereo not given) returned HT1080 IDH1KD tx 1%, TDP1 cell noCPT -1%, KB-3-1 tox inactive, KB-V1 MDR tox inconclusive, TDP1 cell CPT 1% and HT1080-NT tox -13%.
For CN1CCN(c2ccc([N+](=O)[O-])cc2C(=O)c2ccc(Br)cc2)CC1 the results were HT1080 IDH1KD tx 15µM*, TDP1 cell noCPT 5.2µM*, KB-3-1 tox 2.9µM*, KB-V1 MDR tox 4.1µM*, TDP1 cell CPT 2.3µM* and HT1080-NT tox 13µM*.
CCN(CC(=O)Nc1ccc(Br)c(C)c1)CC(=O)NC(C)C was read as HT1080 IDH1KD tx -8%, TDP1 cell noCPT 15µM*, KB-3-1 tox inactive, KB-V1 MDR tox inactive, TDP1 cell CPT inconclusive and HT1080-NT tox -14%.
Screening CCCCNS(=O)(=O)c1ccc(NS(=O)(=O)c2c(C)cc(C)cc2C)cc1 returned HT1080 IDH1KD tx inconclusive, TDP1 cell noCPT inconclusive, KB-3-1 tox inactive, KB-V1 MDR tox inactive, TDP1 cell CPT inconclusive and HT1080-NT tox inconclusive.
`Cc1nc([N+](=O)[O-])c(N2CCN(Cc3ccccc3)CC2)n1Cc1ccccc1` gave HT1080 IDH1KD tx -2%, TDP1 cell noCPT inconclusive, KB-3-1 tox inactive, KB-V1 MDR tox inactive, TDP1 cell CPT inconclusive and HT1080-NT tox -5%.
For Cc1ccccc1C(=O)NCCCNC(=O)c1ccco1 the results were HT1080 IDH1KD tx 20%, TDP1 cell noCPT -3%, KB-3-1 tox inactive, KB-V1 MDR tox inactive, TDP1 cell CPT -1% and HT1080-NT tox 24%.
For CCCN(CCC)S(=O)(=O)c1cc(Br)cc2c1N(C(=O)CC)CC2 the results were HT1080 IDH1KD tx -18%, TDP1 cell noCPT 10µM*, KB-3-1 tox inactive, KB-V1 MDR tox inconclusive, TDP1 cell CPT 9.2µM* and HT1080-NT tox -10%.
For CCN(CC)c1ccc(NC(=O)c2cccn2-c2nnc(N3CCCCC3)s2)c(C)c1 the results were TDP1 cell noCPT 5.8µM*, KB-3-1 tox inactive, KB-V1 MDR tox inactive and TDP1 cell CPT 5.2µM*.
Screening COc1ccc(CCC(=O)Nc2ccc(C)c(S(=O)(=O)N(C)C)c2)cc1OC returned HT1080 IDH1KD tx -29%, TDP1 cell noCPT 16µM*, KB-3-1 tox inactive, KB-V1 MDR tox inconclusive, TDP1 cell CPT inconclusive and HT1080-NT tox -2%.
For CC(C)c1ccc2oc(-c3cc(N)ccc3O)nc2c1 the results were HT1080 IDH1KD tx -20%, TDP1 cell noCPT inconclusive, KB-3-1 tox inactive, KB-V1 MDR tox 18µM*, TDP1 cell CPT inconclusive and HT1080-NT tox -10%.
For O=C(c1cc2cc(F)ccc2[nH]1)N1CCC(Cc2ccccc2)CC1 the results were HT1080 IDH1KD tx -8%, TDP1 cell noCPT -30%, KB-3-1 tox inactive, KB-V1 MDR tox inactive, TDP1 cell CPT 3% and HT1080-NT tox -23%.
Screening Cc1cnn(C(=S)NCc2ccco2)c1 returned HT1080 IDH1KD tx 5%, TDP1 cell noCPT inconclusive, KB-3-1 tox inconclusive, KB-V1 MDR tox inactive, TDP1 cell CPT 18µM* and HT1080-NT tox 4%.
`CC(CN1CCOCC1)OC(=O)c1ccc(Br)cc1` (stereo not given) gave HT1080 IDH1KD tx inconclusive, TDP1 cell noCPT 0.65µM*, KB-3-1 tox inconclusive, KB-V1 MDR tox inconclusive, TDP1 cell CPT 0.92µM* and HT1080-NT tox inconclusive.
`CN1CCN(c2ccc(-c3nc(-c4ccccc4)no3)cc2[N+](=O)[O-])CC1` gave TDP1 cell noCPT 15µM*, KB-3-1 tox inactive, KB-V1 MDR tox inactive and TDP1 cell CPT inconclusive.
For O=C1CCCc2c1[nH]c1ccc(CN3CCCCC3)cc21 the results were HT1080 IDH1KD tx 10µM*, TDP1 cell noCPT inconclusive, KB-3-1 tox inactive, KB-V1 MDR tox inconclusive, TDP1 cell CPT 16µM* and HT1080-NT tox inconclusive.
`COc1ccccc1C1(CC(=O)Nc2nccs2)CCOC(C(C)C)C1` (stereo not given) gave HT1080 IDH1KD tx inconclusive, TDP1 cell noCPT 4.6µM*, KB-3-1 tox inactive, KB-V1 MDR tox inconclusive, TDP1 cell CPT 5.2µM* and HT1080-NT tox inconclusive.
For N#C/C(=C\c1cc2ccccc2nc1N1CCCCC1)C(N)=O the results were HT1080 IDH1KD tx -13%, TDP1 cell noCPT inconclusive, KB-3-1 tox inactive, KB-V1 MDR tox inactive, TDP1 cell CPT inconclusive and HT1080-NT tox -17%.
